Reference: PubChem BioAssay (Tox21)
Records with an inconclusive call do not appear. Calls of active or inactive are those of the source. Unless noted, the call rests on the fitted dose curve; in most records, active means well fitted curve in the direction sought with a large enough effect in the repeat runs; inconclusive means weak or mixed curves; inactive means no such curve, though single readings can be large; an effect the other way counts as inactive or inconclusive.

Tests used:
[1] = qHTS assay to identify small molecule agonists of the peroxisome proliferator-activated receptor delta (PPARd) signaling pathway - cell viability counter screen (AID 743211); further: nearly all actives have a fitted effect of over 55% in size
Method in brief: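 Viability was measured as CellTiter-Glo luminescence (30 min, room temperature) in the same wells as the beta-lactamase readout. GeneBLAzer PPARd UAS-bla HEK293H cells received compound after 5 h plating and were incubated 17 h at 37 C.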

[2] = molecular target: Peroxisome proliferator-activated receptor delta (Homo sapiens) (UniProt Q03181); assay: qHTS assay to identify small molecule agonists of the peroxisome proliferator-activated receptor delta (PPARd) signaling pathway (AID 743212; calls by dose curve)
Method in brief: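 GeneBLAzer PPARd UAS-bla HEK293H cells (beta-lactamase reporter under UAS control), plated and rested 5 h at 37 C, then exposed to compounds in DMSO at 37 C; LiveBLAzer B/G FRET substrate added, 2 h room temperature, fluorescence read.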

[3] = qHTS assay to identify small molecule antagonists of the peroxisome proliferator-activated receptor delta (PPARd) signaling pathway - cell viability counter screen (AID 743213); further: nearly all actives have a fitted effect of over 50% in size
Method in brief: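 PPARd-bla HEK293H cells (3000/well) got compound plus 300 nM L165041 agonist for 17 h at 37 C. Viability in the same wells came from CellTiter-Glo luminescence after 30 min at room temperature.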

[4] = molecular target: Peroxisome proliferator-activated receptor delta (Homo sapiens) (UniProt Q03181); assay: qHTS assay to identify small molecule antagonists of the peroxisome proliferator-activated receptor delta (PPARd) signaling pathway (AID 743215; active means well fitted inhibition curve with a large enough effect in the signal ratio in the repeat runs, not every such curve was filed as active; the % refers to the signal ratio;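 further: cells stimulated with agonist L165041 at 300 nM final during compound exposure; series mostly up to about 62 µM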)
Method in brief: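 PPARd-bla HEK293H cells (UAS-bla reporter) preincubated 5 h, then given compound plus 300 nM final L165041 agonist for 17 h at 37 C. Beta-lactamase activity read by LiveBLAzer B/G FRET substrate fluorescence after 2 h at room temperature.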

[5] = qHTS assay to identify small molecule agonists of the farnesoid-X-receptor (FXR) signaling pathway - cell viability counter screen (AID 743218); further: nearly all actives have a fitted effect of over 45% in size
Method in brief: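 FXR-UAS-bla HEK 293T cells exposed to compounds for 16 h at 37C. Cytotoxicity read in the same wells by CellTiter-Glo luminescence after 30 min at room temperature, following the beta-lactamase FRET read.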

[6] = qHTS assay to identify small molecule antagonists of the farnesoid-X-receptor (FXR) signaling pathway - cell viability counter screen (AID 743221; active means well fitted cell-killing curve with a large enough effect in the repeat runs, not every such curve was filed as active; further: nearly all actives have a fitted effect of over 50% in size)
Method in brief: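 Cytotoxicity counter screen run in the FXR-bla reporter wells: HEK 293T cells exposed to compound with 50 uM (final) chenodeoxycholic acid for 16 h, 37 C, then viability measured by CellTiter-Glo luminescence after 30 min, room temperature.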

[7] = molecular target: Vitamin D3 receptor (Homo sapiens) (UniProt P11473); assay: qHTS assay to identify small molecule agonists of the vitamin D receptor (VDR) signaling pathway (AID 743222; calls by dose curve)
Method in brief: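 VDR-bla cells plated 4 h at 37 C, then exposed to compounds for 16 h at 37 C. Beta-lactamase reporter activity measured by fluorescence after 2 h room-temperature loading with LiveBLAzer B/G FRET substrate.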

[8] = molecular target: Vitamin D3 receptor (Homo sapiens) (UniProt P11473); assay: qHTS assay to identify small molecule antagonists of the vitamin D receptor (VDR) signaling pathway (AID 743223; active means well fitted inhibition curve with a large enough effect in the signal ratio in the repeat runs, not every such curve was filed as active; the % refers to the signal ratio)
Method in brief: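 Antagonist mode: compound added to VDR-bla cells alongside agonist 1alpha,25-dihydroxyvitamin D3 (3 nM final), incubation 16 h at 37C. Read-out is LiveBLAzer FRET fluorescence, 2 h at room temperature.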

[9] = molecular target: Bile acid receptor (Homo sapiens) (UniProt Q96RI1); assay: qHTS assay to identify small molecule antagonists of the farnesoid-X-receptor (FXR) signaling pathway (AID 743217; active means well fitted inhibition curve with a large enough effect in the signal ratio in the repeat runs, not every such curve was filed as active; the % refers to the signal ratio)
Method in brief: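 FXR-UAS-bla HEK 293T cells (beta-lactamase reporter) given compound plus chenodeoxycholic acid (50 uM final), 16 h at 37C. LiveBLAzer B/G FRET substrate added for 2 h at room temperature; fluorescence read.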

[10] = molecular target: Bile acid receptor (Homo sapiens) (UniProt Q96RI1); assay: qHTS assay to identify small molecule agonists of the farnesoid-X-receptor (FXR) signaling pathway (AID 743220; active means well fitted activation curve with a large enough effect in the signal ratio in the repeat runs, not every such curve was filed as active; the % refers to the signal ratio)
Method in brief: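 Beta-lactamase reporter under UAS control in GeneBLAzer FXR HEK 293T cells (5000/well) measured with LiveBLAzer FRET substrate after 2 h at room temperature. Compound exposure lasted 16 h at 37C.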
On the % scale 0 is the no-effect control and ±100 the full control effect.

Sequence of Peroxisome proliferator-activated receptor delta (Homo sapiens) (Q03181 whole entry, looked up): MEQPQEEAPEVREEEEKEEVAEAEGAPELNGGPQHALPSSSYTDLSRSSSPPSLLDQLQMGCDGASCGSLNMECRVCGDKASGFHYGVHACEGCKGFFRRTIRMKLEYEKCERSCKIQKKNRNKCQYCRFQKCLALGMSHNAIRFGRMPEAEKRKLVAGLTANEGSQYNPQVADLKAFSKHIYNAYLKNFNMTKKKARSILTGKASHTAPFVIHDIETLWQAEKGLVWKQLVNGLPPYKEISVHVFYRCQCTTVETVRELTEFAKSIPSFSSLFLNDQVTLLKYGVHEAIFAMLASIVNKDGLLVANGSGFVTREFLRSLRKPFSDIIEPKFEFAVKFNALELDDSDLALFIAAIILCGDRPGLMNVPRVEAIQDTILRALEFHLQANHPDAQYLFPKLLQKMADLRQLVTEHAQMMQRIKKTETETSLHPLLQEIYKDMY
Sequence of Bile acid receptor (Homo sapiens) (Q96RI1 whole entry, looked up): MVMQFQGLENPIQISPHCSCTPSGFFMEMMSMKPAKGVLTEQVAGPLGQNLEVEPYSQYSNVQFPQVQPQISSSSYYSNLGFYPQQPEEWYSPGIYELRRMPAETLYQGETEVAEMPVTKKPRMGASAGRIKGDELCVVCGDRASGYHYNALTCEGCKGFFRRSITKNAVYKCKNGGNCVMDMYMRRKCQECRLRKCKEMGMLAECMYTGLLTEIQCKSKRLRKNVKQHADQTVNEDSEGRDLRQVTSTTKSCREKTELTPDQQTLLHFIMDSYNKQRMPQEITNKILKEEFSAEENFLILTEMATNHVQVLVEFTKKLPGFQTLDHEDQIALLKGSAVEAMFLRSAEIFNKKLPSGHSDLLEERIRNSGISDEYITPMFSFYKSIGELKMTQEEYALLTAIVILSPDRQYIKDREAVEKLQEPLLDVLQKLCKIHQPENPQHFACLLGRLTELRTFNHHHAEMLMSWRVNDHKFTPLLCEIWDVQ
Sequence of Vitamin D3 receptor (Homo sapiens) (P11473 whole entry, looked up): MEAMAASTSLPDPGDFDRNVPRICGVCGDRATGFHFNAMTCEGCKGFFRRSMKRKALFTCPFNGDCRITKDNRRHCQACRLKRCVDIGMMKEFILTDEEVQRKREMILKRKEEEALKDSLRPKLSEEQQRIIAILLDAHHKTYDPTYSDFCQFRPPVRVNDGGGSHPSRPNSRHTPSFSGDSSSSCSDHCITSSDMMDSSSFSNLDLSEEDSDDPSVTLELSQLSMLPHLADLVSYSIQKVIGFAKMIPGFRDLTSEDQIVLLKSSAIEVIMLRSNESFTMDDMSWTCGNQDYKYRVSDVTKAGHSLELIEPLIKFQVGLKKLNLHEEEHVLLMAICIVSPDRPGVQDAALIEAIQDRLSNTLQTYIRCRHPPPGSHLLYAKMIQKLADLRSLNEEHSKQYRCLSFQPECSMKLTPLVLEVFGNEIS

CCOC(=O)c1cccc(N)c1
inactive: Potency [1] | outcome [2] | Potency [3] | Potency [4] | Potency [5] | Potency [6] | outcome [7] | outcome [8]

CCCCC(CC)COC(=O)c1ccccc1O (configuration not stated)
inactive: Potency [1] | outcome [2] | Potency [3] | Potency [4] | Potency [5] | Potency [6] | outcome [7] | outcome [8]

CC(=O)CC(C)(C)C1CCCCC1
inactive: Potency [1] | outcome [2] | Potency [3] | Potency [4] | Potency [5] | Potency [6]

CCOC(=O)C(=O)OCC
inactive: Potency [1] | outcome [2] | Potency [3] | Potency [4] | Potency [5] | Potency [6] | outcome [7] | outcome [8]

O=C(O)CN(CCOCCOCCN(CC(=O)O)CC(=O)O)CC(=O)O
inactive: activity change, negative = cytotoxicity [1] 8.22% [at 0.55 µM] | activation [2] -2.28% [at 0.55 µM] | viability change, negative = cytotoxic [3] 5.18% [at 0.575 µM] | ratio activity, negative = inhibition [4] 6.3% [at 0.575 µM] | viability change, negative = cytotoxic [5] -1.35% [at 0.55 µM] | activity change, negative = cytotoxicity [6] -3.69% [at 0.55 µM] | activation [7] 6.34% [at 0.554 µM] | activity change, negative = inhibition [8] 2.94% [at 0.628 µM]

C[N+](C)(C)CC(O)CC(=O)[O-] (configuration not stated)
inactive: Potency [1] | outcome [2] | Potency [3] | Potency [4] | Potency [5] | outcome [7] | outcome [8]

O=C1CCCCCCCCCCCN1
inactive: Potency [1] | outcome [2] | Potency [3] | Potency [4] | Potency [5] | Potency [6] | outcome [7] | outcome [8]

C=CCOCC(CC)(CO)COCC=C
inactive: Potency [1] | outcome [2] | Potency [3] | Potency [4] | Potency [5] | Potency [6] | outcome [8]

Cn1c(N)c(N=O)c(=O)n(C)c1=O
inactive: Potency [1] | outcome [2] | Potency [3] | Potency [4] | Potency [5] | Potency [6] | outcome [7] | outcome [8]

CC(C)NCC(O)c1ccc(NS(C)(=O)=O)cc1 (configuration not stated)
inactive: Potency [1] | outcome [2] | Potency [3] | Potency [4] | Potency [5] | Potency [6] | outcome [7] | outcome [8]

Nc1ccccc1S(=O)(=O)O
inactive: Potency [1] | outcome [2] | Potency [3] | Potency [4] | Potency [5] | Potency [6] | outcome [7] | outcome [8]

CCOC(=O)c1ccc(C)cc1
inactive: Potency [1] | outcome [2] | Potency [3] | Potency [4] | Potency [5] | Potency [6] | outcome [7]

NC(=O)c1ccc([N+](=O)[O-])cc1
inactive: Potency [1] | outcome [2] | Potency [3] | Potency [4] | Potency [5] | Potency [6] | outcome [7]

Nc1c2c(nc3ccccc13)CCCC2O (configuration not stated)
inactive: Potency [1] | outcome [2] | Potency [3] | Potency [4] | Potency [5] | Potency [6]

Cc1c(NC(C)C)c(=O)n(-c2ccccc2)n1C
inactive: Potency [1] | outcome [2] | Potency [3] | Potency [4] | outcome [7] | outcome [8]

CC(C[N+](C)(C)C)OC(N)=O (configuration not stated)
inactive: Potency [1] | outcome [2] | Potency [4] | outcome [9] | Potency [5] | outcome [10] | Potency [6]

C=CCS(=O)(=O)O
inactive: Potency [1] | outcome [2] | Potency [4] | outcome [9] | Potency [5] | outcome [10]

CC(=O)OCC(CCn1cnc2cnc(N)nc21)COC(C)=O
inactive: Potency [1] | outcome [2] | Potency [3] | Potency [4] | Potency [5] | outcome [7] | outcome [8]

O=C1CC2CC1C1CCCC21 (configuration not stated)
inactive: Potency [1] | outcome [2] | Potency [4] | outcome [9] | Potency [5] | outcome [10] | Potency [6]

Cc1cccn2c(=O)c(-c3nnn[nH]3)cnc12
inactive: Potency [1] | outcome [2] | Potency [3] | Potency [6]

CC[N+](C)(C)c1cccc(O)c1
inactive: Potency [1] | outcome [2] | Potency [4] | outcome [9] | Potency [5] | outcome [10] | Potency [6]

CC1=CC(C)C(C=O)CC1 (configuration not stated)
inactive: Potency [1] | outcome [2] | Potency [3] | Potency [5] | Potency [6] | outcome [7]

Cc1[nH]c(=O)c(C#N)cc1-c1ccc2nccn2c1
inactive: Potency [1] | outcome [2] | Potency [3] | Potency [4] | Potency [5] | outcome [7] | outcome [8]

CC(C)(O)C#CC(C)(C)O
inactive: Potency [1] | outcome [2] | Potency [4]

COc1ccc(CCN(C)CCCC(C#N)(c2cc(OC)c(OC)c(OC)c2)C(C)C)cc1OC (configuration not stated)
inactive: Potency [1] | outcome [2] | Potency [3] | Potency [5] | Potency [6] | outcome [7]

FC(F)OC(Cl)C(F)(F)F (configuration not stated)
inactive: Potency [1] | outcome [2] | Potency [4] | outcome [9] | Potency [5] | outcome [10] | Potency [6]

NS(=O)(=O)c1ccc(C(=O)O)cc1
inactive: Potency [1] | outcome [2] | Potency [4] | outcome [9] | Potency [5] | outcome [10]

CC(=O)OCC(=O)[C@@]1(O)CC[C@H]2[C@@H]3CCC4=CC(=O)CC[C@]4(C)[C@H]3C(=O)C[C@@]21C
inactive: Potency [1] | outcome [2] | Potency [3] | Potency [5]

Cc1c(O)cccc1O
inactive: Potency [1] | outcome [2] | Potency [3] | outcome [9] | Potency [5] | outcome [10] | Potency [6] | outcome [7] | outcome [8]

N=C(N)c1ccccc1
inactive: Potency [1] | outcome [2] | Potency [3] | Potency [4] | Potency [6] | outcome [7]

O=C(CCCN1CCN(c2ccccn2)CC1)c1ccc(F)cc1
inactive: Potency [1] | outcome [2] | Potency [3] | Potency [5] | Potency [6] | outcome [7] | outcome [8]

O=c1cc(-c2ccccc2)oc2ccccc12
inactive: Potency [1] | outcome [2] | Potency [3] | Potency [4] | Potency [6] | outcome [7] | outcome [8]

COc1ccccc1OCC(O)CN1CCN(CC(=O)Nc2c(C)cccc2C)CC1 (configuration not stated)
inactive: Potency [1] | outcome [2] | Potency [3] | Potency [5] | Potency [6] | outcome [7]
